Laboratory results taken from PubChem BioAssay AID743279 (National Center for Advancing Translational Sciences (NCATS), 2014).
Among all 360,000 compounds or so, about 17,000 (4.7%) were called active. Roughly 5% stayed inconclusive and do not appear here. This is one part of a sample in which actives are shown more often than they occur. No stated cut-off is given here; in the data, active means activity change below about -50%; inconclusive means mostly about -30% to -49%; inactive means weaker than that. Where a SMILES comes first, the peptide text is derived from it. The star is where a group is joined. Bz = O=C(c1ccccc1)*
On the % scale 0 is the no-effect control and ±100 the full control effect.

Experiment: qHTS for Inhibitors of Inflammasome Signaling: IL-1-beta AlphaLISA Primary Screen
Settings: THP-1 LPS/ATP IL-1B secretion, 16 h; at 57.5 µM, hits give low values
Method in brief: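 Secreted IL-1B measured by AlphaLISA bead assay after 16 h compound exposure of THP-1 cells; compounds (final up to 57.5 uM) added 1 h before LPS (250 ng/mL) and ATP (1.25 mM) stimulation; lower signal means less secretion.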
In the case of `CC(NC(=O)COc1ccccc1)C(=O)NC1=NCCS1` (stereo not given), the activity change is reported as -56.1% (active).
In the case of `Cc1cccc(N(CC(=O)N2CCCC2)S(C)(=O)=O)c1C`, the activity change is reported as 25% (inactive).
For `CCOc1cc(/C=C(/C#N)c2ccc(Cl)cc2)cc(Cl)c1OCC(=O)O`, the activity change was 31.7% (inactive).
With `CC1CN/C(=C\C(=O)c2ccc(Br)cc2)C(=O)N1` (stereo not given) the activity change was -2.3% (inactive).
For `CC(=O)Nc1ccc(NC(=O)C(C)OC(=O)c2ccccc2C(=O)c2ccc(Cl)c([N+](=O)[O-])c2)cc1` (stereo not given), the activity change was -108% (active).
In the case of `Cc1ccc(S(=O)(=O)/N=C2\C=C(NS(=O)(=O)c3ccc(C)cc3)C(=O)c3ccccc32)cc1`, the activity change is reported as 57.7% (inactive).
With `COCCNc1cc(-c2ccccc2)nc2cc(-c3cccc(F)c3)nn12` the activity change was -67.2% (active).
For `CCc1cc(-c2nnn(CCC3COCCO3)c2CC)ccc1-c1cn(Cc2ccc3ccccc3c2)nn1` (stereo not given), the activity change was 52.6% (inactive).
For `CC(C)N(C(=O)[C@H]1C[C@H](CC(=O)NCCC2=CCCCC2)C(=O)N2CCc3c([nH]c4cc(CCC(=O)N(C)C)ccc34)[C@]12C)C(C)C`, the activity change was -51.9% (active).
In the case of `CC(C)NC(=O)C1(C)CCCCCN1C(=O)c1ccc(-c2ccccc2)cc1` (stereo not given), the activity change is reported as -2.6% (inactive).
With `COc1ccc(C(O)c2nc(-c3ccc4c(c3)OCO4)cs2)cc1` (stereo not given) the activity change was -22.4% (inactive).
In the case of `CC1CCN(S(=O)(=O)c2ccc3c(c2)n(C)c(=O)n3C)CC1`, the activity change is reported as -8.4% (inactive).
With `O=C(Nc1ccc(Cl)cn1)c1ccc2c(c1)OCCO2` the activity change was 2.51% (inactive).
In the case of `O=C1OCCN1C(=O)[C@H]1[C@H](c2ccc(F)cc2)C(c2ccccc2)=NN1c1ccc(Br)cc1`, the activity change is reported as -15.9% (inactive).
With `CSC1=NN(c2ccccc2)CN(c2ccccc2)N1C` the activity change was -27.8% (inactive).
For `Cc1ccc(NC(=S)NC(=O)c2ccc(-c3ccccc3)cc2)c(C)c1`, the activity change was -50.2% (active).
For `CCn1ncc(C2=NOC(C(=O)N3CCN(c4ccccc4)CC3)C2)c1C` (stereo not given), the activity change was 3.63% (inactive).
For `CCOC(=O)N1CCC(N2Cc3cccc(C(=O)Nc4ccc(S(=O)(=O)N(CC)CC)cc4)c3C2=O)CC1`, the activity change was 63.8% (inactive).
For `CC(=O)Nc1cccc(-c2cc3nc(NCc4cccnc4)n(C)c(=O)c3s2)c1`, the activity change was -0.936% (inactive).
In the case of `COc1ccccc1NC(=O)CSc1nc2sc3c(c2c(=O)n1-c1ccccc1)CCN(C)C3`, the activity change is reported as -4.77% (inactive).
For `Cc1cccc(-n2ncc(Cl)c(Cl)c2=O)c1`, the activity change was -100% (active).
With `Cc1ccc(S(=O)(=O)N2CCOCC2)cc1C(=O)Nc1ccccc1N1CCCC1` the activity change was -1.43% (inactive).
With `CCCCn1c(N)c(N(CCC(C)C)C(=O)COC(=O)c2cccnc2OCC)c(=O)[nH]c1=O` the activity change was -17.5% (inactive).
In the case of `CCN(CC)S(=O)(=O)c1ccc(N2CCOCC2)c(NC(=O)C2COc3ccccc3O2)c1` (stereo not given), the activity change is reported as -0.208% (inactive).
In the case of `O=C(COC(=O)c1ccc[nH]c1=O)Nc1ccc2c(c1)OC(F)(F)O2`, the activity change is reported as 23.1% (inactive).
With `O=C(CCCN1C(=O)/C(=C\c2ccccc2)SC1=S)Nc1ccccc1O` the activity change was -71.6% (active).
For `CCN(CCn1cccn1)Cc1nc(-c2ccc(C(=O)OC)cc2)no1`, the activity change was 81.6% (inactive).
For `CC1(C(=O)NS(=O)(=O)c2cccc(F)c2)CCN1C(=O)Cc1cc(F)ccc1F` (stereo not given), the activity change was 17.9% (inactive).
For `CCc1cccc(C)c1NC(=O)COC(=O)CNC(=O)c1cccs1`, the activity change was 16.5% (inactive).
In the case of `O=[N+]([O-])c1ccc(NCCCN2CCOCC2)c(Cl)c1`, the activity change is reported as -21.3% (inactive).
With `CCN(C(=O)COC(=O)c1cc(NS(=O)(=O)c2ccc(Cl)c([N+](=O)[O-])c2)ccc1O)C1CCCCC1` the activity change was -98.5% (active).
For `O=C(c1cc(-c2ccc(Cl)s2)nc2ccccc12)N1CCOCC1`, the activity change was -70.8% (active).
In the case of `COCCCNC(=O)c1cccc2c(-c3ccc(O)c(OC)c3)coc12`, the activity change is reported as 2.52% (inactive).
For `O=S(=O)(c1ccc(F)cc1)N1CCN(Cc2ccccc2C(F)(F)F)CC1`, the activity change was 8.37% (inactive).
In the case of `COCCCNC(=O)/C(C#N)=C/c1c(N2CCCCCC2)nc2ccccn2c1=O`, the activity change is reported as -20.1% (inactive).
For `Cc1ccc(NC(=O)CN(C)Cc2ccc(F)cc2)c([N+](=O)[O-])c1`, the activity change was -62.3% (active).
For `O=C(/C=C/c1ccccc1)c1ccccc1O`, the activity change was -85.5% (active).
For `CC(Sc1nncn1C)C(=O)NCCC1=CCCCC1` (stereo not given), the activity change was 1.27% (inactive).
For `O=C1CCC(=O)N(O)CCCCCNC(=O)CCC(=O)N(O)CCCCCNC(=O)CCC(=O)N(O)CCCCCN1`, the activity change was 38.7% (inactive).
With `OCCNc1nc2ccccc2n1-c1ncnc2sc3c(c12)CCC3` the activity change was 20.3% (inactive).
With `CC1(C(=O)NCc2ccc3c(c2)OCO3)CCN1CCc1ccccc1` (stereo not given) the activity change was 10.6% (inactive).
For `O=[N+]([O-])c1ccc(N2CCN(c3ccc(F)cc3)CC2)cn1`, the activity change was -1.6% (inactive).
For `CSc1ccccc1NC(=O)CN(C)CC(=O)Nc1cccc(Br)c1`, the activity change was -74.1% (active).
In the case of `CCCCC(O)(CCCC)C(=O)NN(C(=O)CCl)c1ccccc1`, the activity change is reported as -78.2% (active).
With `Cc1ccc(S(=O)(=O)N2CCCCC2)cc1NC(=O)CCNC(=O)c1ccccc1Cl` the activity change was 10.9% (inactive).
With `CC(=O)c1c(C)n(-c2ccc(C)cc2)c2ccc(O)cc12` the activity change was 12.1% (inactive).
In the case of `O=C(NC1CCCCCC1)c1cccnc1Sc1ccc(Cl)cc1`, the activity change is reported as 1.6% (inactive).
For `COc1cc2nnn(-c3ccncc3)c2cc1OC`, the activity change was -22.1% (inactive).
For `O=C(Nc1cccc(Cc2ccccc2)c1)Nc1ccc2nc([C@@H]3O[C@H](CO)[C@@H](O)[C@H](O)[C@H]3O)[nH]c2c1`, the activity change was 33.4% (inactive).
In the case of `Cc1ccc(C)c(-n2c(SCC(=O)O)nc3sc4c(c3c2=O)CCCC4)c1`, the activity change is reported as 0.0998% (inactive).
For `Cc1nccn1-c1ccc(NC(=O)[C@H]2O[C@@H](n3ccc(=O)[nH]c3=O)[C@H](O)[C@@H]2O)cc1`, the activity change was 20.2% (inactive).
For `CCc1ccc(-c2nn(-c3ccccc3)cc2CSC(=N)N)cc1`, the activity change was -102% (active).
With `Cc1ccccc1-c1cc(C(=O)NCC2CC2)n(CC2CC(c3cccnc3)=NO2)n1` (stereo not given) the activity change was -18.9% (inactive).
With `CC(C)(C)N1C(=O)c2c(C(=O)OCc3ccccc3)[nH]c(-c3ccccc3)c2C1=O` the activity change was 11.9% (inactive).
For `Cc1ccc(N(C(=O)c2snc(C(N)=O)c2N)C(C(=O)NCC2CCCO2)c2c[nH]c3ccccc23)cc1` (stereo not given), the activity change was -66.2% (active).
With `CCC(c1nnnn1-c1ccc2c(c1)OCCO2)N1CCN(c2ccc(C(F)(F)F)cn2)CC1` (stereo not given) the activity change was 25.4% (inactive).
For `CN(C)C(=O)CCc1ccc2c3c([nH]c2c1)[C@]1(CCc2ccccc2)[C@@H](C(=O)N2CCCCC2)C[C@H](CC(=O)NCCC2=CCCCC2)C(=O)N1CC3`, the activity change was -14.8% (inactive).
With `O=S(=O)(c1cccc(C(F)(F)F)c1)N1c2ccccc2-n2cccc2C1c1cccnc1` (stereo not given) the activity change was 41.9% (inactive).
In the case of `O=C(Cn1nnc(N2CCCCC2)n1)c1ccc(Cl)c(Cl)c1`, the activity change is reported as -1.15% (inactive).
In the case of `CC1CCN(C(=S)c2ccc(-c3ccc(Cl)cc3Cl)o2)CC1`, the activity change is reported as -11.9% (inactive).
With `COc1cccc(CNc2nc(NCc3cccs3)nc3ccsc23)c1` the activity change was -4.63% (inactive).
In the case of `Cc1ccccc1Cn1c(C)c(C(=O)NCc2cccc(C(F)(F)F)c2)sc1=O`, the activity change is reported as -29.1% (inactive).
In the case of `OC[C@@H]1CN(Cc2ccc(Cl)cc2)C[C@H](n2cnc3c(NCc4ccncc4)ncnc32)O1`, the activity change is reported as -7% (inactive).
In the case of `O=C1c2ccccc2C(c2nc3ccccc3[nH]2)N1c1ccccc1` (stereo not given), the activity change is reported as 81% (inactive).
In the case of `CC(C)c1cc(C(=O)N(C)C2CCCN(Cc3ccccc3F)C2)n(C)n1` (stereo not given), the activity change is reported as 41.9% (inactive).
For `COc1ccc(OC)c(C2C3=C(N=c4s/c(=C\c5cccc(O)c5)c(=O)n42)c2ccccc2CC3)c1` (stereo not given), the activity change was -55.4% (active).
For `CCN(C(=O)CSc1ncn[nH]1)c1cccc2ccccc12`, the activity change was 19.5% (inactive).
With `O=C(NC(Cc1ccccc1)C(=O)N1CCCC1C(=O)O)c1ccccc1` (stereo not drawn) (Bz-Phe-Pro-OH; configuration not given here) the activity change was 6.95% (inactive).
In the case of `CN(c1ccccc1)S(=O)(=O)c1cccc(NC(=O)Cc2ccc(Cl)cc2)c1`, the activity change is reported as -55.5% (active).
With `CNC(=S)N1CCN(c2ccccn2)CC1` the activity change was -3.93% (inactive).
With `CCOc1ccc(C2c3[nH]c4ccccc4c3CCN2Cc2cn(CC)nc2C)cc1` (stereo not given) the activity change was 18.2% (inactive).
With `Cc1ccc(NC(=S)NC(NC(=O)Cc2cccc3ccccc23)C(Cl)(Cl)Cl)cc1` (stereo not given) the activity change was 1.31% (inactive).
For `CC1(C)OC(=O)C2=C(C[C@@H](C3CC3)O[C@H]2CCc2cccc(Cl)c2)O1`, the activity change was 24.6% (inactive).
With `COc1cc(/C=N/n2c(C)n[nH]c2=S)ccc1OCc1ccccc1` the activity change was 20.1% (inactive).
For `CC(=O)c1cccc(-c2ccc(CN3C(CC(C)C)C(=O)N(Cc4cn(CC5CCCCC5)nn4)CCS3(=O)=O)cc2)c1` (stereo not given), the activity change was -9.9% (inactive).
In the case of `CN(C)CCN1CCN(c2cc(-c3cccc(Cl)c3)nc3ccnn23)CC1`, the activity change is reported as 6.44% (inactive).
With `CCOc1ccc(C(=O)Nc2c3c(nn2-c2ccccc2)CS(=O)(=O)C3)cc1` the activity change was 12.2% (inactive).
In the case of `O=C(NCC1CCCCC1)c1cc(S(=O)(=O)N2CCCCC2)ccc1N1CCOCC1`, the activity change is reported as -0.256% (inactive).
For `CCOC(=O)c1oc2ccccc2c1NC(=O)c1cccs1`, the activity change was -2.68% (inactive).
With `O=C(Nc1ccc(-c2csc(Nc3cccc(C(F)(F)F)c3)n2)cc1)c1cccc(C(F)(F)F)c1` the activity change was 11.4% (inactive).
In the case of `CCN(CC)CCn1c2ccc(Cl)cc2c2nc(C)sc21`, the activity change is reported as -29.9% (inactive).
With `COc1ccc(C2(C)ON(c3ccccc3C(F)(F)F)C2=O)cc1` (stereo not given) the activity change was -62.1% (active).
In the case of `Cc1cc(Cl)ccc1OCCCC(=O)NCc1ccncc1`, the activity change is reported as -6.96% (inactive).
With `Cc1cccc(CC2(O)C(=O)Nc3ccccc32)n1` (stereo not given) the activity change was 12.5% (inactive).
In the case of `CNc1nc(Nc2ccc(C)c(Cl)c2)nc(N)c1[N+](=O)[O-]`, the activity change is reported as -21.8% (inactive).
For `CC(=O)CSc1nc(CCc2ccccc2)c(C#N)c(=O)[nH]1`, the activity change was 3.36% (inactive).
In the case of `COc1ccc(Cl)cc1NC(=O)NCC1CCN(Cc2ccccc2F)CC1`, the activity change is reported as -22.8% (inactive).
With `C=CCn1nc(C(=O)OCC)cc1-c1sc(NC(=O)c2ccccc2)nc1C` the activity change was -29.6% (inactive).
For `Cc1ccc(NC(=O)[C@H](Cc2ccccc2)NC(=O)CC[C@H]2O[C@@H](n3ccc(=O)[nH]c3=O)[C@H](O)[C@@H]2O)cc1C`, the activity change was 6.2% (inactive).
With `Cc1cccc(-n2c(SCC(N)=O)nc3c(c2=O)C2(CCCCC2)Cc2ccccc2-3)c1` the activity change was -72.3% (active).
